LDHA block = inhibitors of human lactate dehydrogenase A; hit rate 0.15% among 480,000; purified LDHA, NADH/diaphorase-resazurin fluorescence; active compounds read low; P00338; activity change, % (values are at about 110 or 230 µM); in the data active means activity change below about -30%; inconclusive means mostly about -25% to -30%
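Human LDH5 (2 nM) was incubated with 0.06 mM NADH and 0.2 mM pyruvate for 5 min at room temperature in Tris pH 7.4. Remaining NADH was coupled through diaphorase/resazurin, and resorufin fluorescence was read at 0 and 20 min.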
HepG2 tox-1 = HepG2 cytotoxicity, counter-screen for TGF-b inhibitors; hit rate 0.76% among 410,000; Potency, µM (series often up to 46.1 µM), usual class: cytotoxic; HepG2 CAGA-GFP viability, ATP luminescence, 18 h; AID 588856
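HepG2 CAGA-GFP cells (1000/well, DMEM with 1% FBS) received compound, then TGF-beta at 500 pg/mL final, and were incubated 18 hours at 37 degrees C. Viability was read by CellTiter-Glo luminescence. Media-only wells were set as complete cell-killing and DMSO as no toxicity.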
ATXN2 expr inh = reduces ATXN2 reporter expression in HEK-293 cells; HEK-293 ATXN2-luciferase reporter, luminescence, 24 h; hit rate 0.72% among 360,000; Potency, µM (titrated, usually from 57 µM), hits mostly inhibitors; further: nearly all actives have a fitted effect of over 55% in size
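ATXN2-luciferase reporter cells (luciferase flanked by upstream and downstream ATXN2 gene portions) were treated 24 h at 37 °C with compounds at up to 57 uM. SteadyGlo luminescence gave expression; GF-AFC fluorescence gave viability.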
IDH1 R132H inh = human IDH1 R132H inhibition. O75874. IDH1-R132H enzyme, NADPH consumption, diaphorase/resazurin fluorescence. Potency, µM (highest dose often 76.6 µM), hits mostly inhibitors. hit rate 0.093% among 390,000; further: nearly all actives have a fitted effect of over 65% in size
Target sequence (O75874 whole entry R132H, stated change not applied): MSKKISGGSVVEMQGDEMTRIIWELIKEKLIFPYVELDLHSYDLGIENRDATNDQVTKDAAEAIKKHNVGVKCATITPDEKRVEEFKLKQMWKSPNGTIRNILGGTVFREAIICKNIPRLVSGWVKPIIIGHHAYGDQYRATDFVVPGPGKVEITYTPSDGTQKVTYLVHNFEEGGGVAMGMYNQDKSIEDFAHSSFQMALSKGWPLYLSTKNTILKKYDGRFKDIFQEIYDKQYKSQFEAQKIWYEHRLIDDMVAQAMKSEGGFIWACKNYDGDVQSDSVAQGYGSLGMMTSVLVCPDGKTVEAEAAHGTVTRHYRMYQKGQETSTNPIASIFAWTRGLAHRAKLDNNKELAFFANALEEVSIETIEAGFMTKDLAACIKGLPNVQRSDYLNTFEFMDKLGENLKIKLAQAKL
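IDH1-R132H (0.5 ug/mL dispensed) in pH 7.5 Tris buffer was preincubated 30 min with compound, then given a substrate mix of 0.016 mM NADPH and 2 mM alpha-KG for 80 min at room temperature; remaining NADPH was read by diaphorase/resazurin fluorescence.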
TGFb SMAD3 inh = TGF-b pathway inhibition. hit rate 1.2% among 410,000. AID 588855. HepG2 CAGA-GFP TGF-b/SMAD3 reporter, GFP fluorescence, 18 h; TGF-beta stimulated, 500 pg/mL final. Potency, µM (highest dose often 46.1 µM), hits mostly inhibitors; further: nearly all actives have a fitted effect of over 65% in size
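Cell-based qHTS in HEPG2 carrying a CAGA-GFP Smad reporter; compounds added before 500 pg/mL final TGF-beta, 18 h incubation at 37 degrees C, GFP fluorescence quantified per cell by imaging cytometry.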
ATXN viability = cell viability loss in ATXN counter-screen; hit rate 0.49% among 400,000; AID 651635; S2 cells (HEK-293 line with an ATXN2-luciferase reporter) viability, CellTiter-Fluor protease fluorescence, 24 h; Potency, µM (doses to about 56.7 µM), actives largely listed as cytotoxic; further: nearly all actives have a fitted effect of over 40% in size
TGFb confirm = confirmation of TGF-b signaling inhibitors in HepG2 reporter cells; shares compounds with TGFb SMAD3 inh; HepG2 CAGA-GFP TGF-b reporter, GFP fluorescence, 18 h; cells stimulated with TGF-beta, 500 pg/mL; Potency, µM (highest dose often 46.1 µM), most hits filed as inhibitors; hit rate 63% among 1,600; further: nearly all actives have a fitted effect of over 65% in size
HepG2 tox-2 = counter-screen for TGF-b inhibitors: cytotoxicity in HepG2 cells; shares compounds with TGFb SMAD3 inh; HepG2 CAGA-GFP viability, ATP luminescence, 18 h; cells stimulated with TGF-beta, 500 pg/mL; Potency, µM (series often up to 46.1 µM), usual class: inhibitors; hit rate 27% among 1,600; AID 720535; further: nearly all actives have a fitted effect of over 70% in size
TGFb CCL64 inh = TGF-b inhibition, CCL64 orthogonal assay. shares compounds with TGFb SMAD3 inh. CCL64 CAGA-GFP reporter, TGF-b stimulated, GFP fluorescence, 18 h. Potency, µM (highest dose often 46.1 µM), usual class: inhibitors. hit rate 41% among 1,600. AID 720536; further: nearly all actives have a fitted effect of over 65% in size
COP TGFb inh = TGF-b inhibition validated with COP promoter; HepG2 COP-GFP TGF-b reporter, GFP fluorescence, 18 h; cells stimulated by added recombinant TGF-beta; hit rate 3% among 1,600; shares compounds with TGFb SMAD3 inh; Potency, µM (series often up to 46.1 µM), hits mostly inhibitors; further: nearly all actives have a fitted effect of over 70% in size
Hits are given with their value; ! = a repeat was not active. Rows were chosen to be rich in hits. Some 2.2% of all compounds tested hit in one or more screens of this group. Unless noted, the call rests on the fitted dose curve; in most records, active means well fitted curve in the direction sought with a large enough effect; inconclusive means small, poorly fitted or top-dose-only effect, or another doubt; inactive means no such curve, though single readings can be large; an effect the other way counts as inactive or inconclusive.

Results for CC(=O)c1cn(CC(=O)Nc2c(C)cccc2C)c2ccccc12 ?
LDHA block: inactive; HepG2 tox-1: inactive; ATXN2 expr inh: inactive; IDH1 R132H inh: inactive; TGFb SMAD3 inh: inconclusive; ATXN viability: inactive; TGFb confirm: inconclusive; HepG2 tox-2: inactive; TGFb CCL64 inh: inactive; COP TGFb inh: inactive

Results for Cc1ccc(-c2csc(Cc3nc(-c4cc5ccccc5oc4=O)cs3)n2)cc1 ?
LDHA block: inactive; HepG2 tox-1: inactive; ATXN2 expr inh: inactive; IDH1 R132H inh: inactive; TGFb SMAD3 inh: inconclusive; ATXN viability: inactive; TGFb confirm: inconclusive; HepG2 tox-2: inactive; TGFb CCL64 inh: inactive; COP TGFb inh: inactive

How did CCn1c(-c2ccc(S(=O)(=O)N3CCOCC3)cc2)csc1=Nc1ccc(C)c(Cl)c1 do in these assays?
LDHA block: inactive; HepG2 tox-1: inactive; IDH1 R132H inh: inactive; TGFb SMAD3 inh: inactive

How did CCOc1ccc(NCc2nc3ccccc3n2CCOc2ccccc2)cc1 do in these assays?
LDHA block: inactive; HepG2 tox-1: inactive; ATXN2 expr inh: inactive; IDH1 R132H inh: inactive; TGFb SMAD3 inh: 20µM; ATXN viability: inconclusive; TGFb confirm: 14.6µM; HepG2 tox-2: inactive; TGFb CCL64 inh: inactive; COP TGFb inh: inactive

How did Cc1cc(N/N=C/c2cccc(Cl)c2)nc(-n2nc(C)cc2C)n1 do in these assays?
LDHA block: inactive; HepG2 tox-1: inactive; ATXN2 expr inh: inconclusive; IDH1 R132H inh: inactive; TGFb SMAD3 inh: inactive; ATXN viability: inconclusive

What do the screens show for `O=C(Nc1c(Cl)ccc2nsnc12)c1ccc([N+](=O)[O-])o1`?
LDHA block: inactive; HepG2 tox-1: 13µM; ATXN2 expr inh: inactive; IDH1 R132H inh: inactive; TGFb SMAD3 inh: 10µM; ATXN viability: inactive; TGFb confirm: 8.2µM; HepG2 tox-2: inconclusive; TGFb CCL64 inh: inconclusive; COP TGFb inh: inconclusive

Results for O=C(Cc1csc(NC(=O)Nc2ccc(Cl)cc2)n1)NCc1ccccn1 ?
LDHA block: inactive; HepG2 tox-1: inactive; ATXN2 expr inh: inactive; IDH1 R132H inh: inactive; TGFb SMAD3 inh: inconclusive; ATXN viability: inactive

How did O=C(Nc1ccc(S(=O)(=O)NC2=NCCCCC2)cc1)c1ccc(Cl)c([N+](=O)[O-])c1 do in these assays?
LDHA block: inactive; HepG2 tox-1: inactive; ATXN2 expr inh: inactive; IDH1 R132H inh: inactive; TGFb SMAD3 inh: inactive; ATXN viability: inactive

How did OCc1ccc(-c2nn(Cc3ccccc3)c3ccccc23)o1 do in these assays?
LDHA block: inactive; HepG2 tox-1: inactive; ATXN2 expr inh: inconclusive; IDH1 R132H inh: inactive; TGFb SMAD3 inh: 2.8µM; ATXN viability: inconclusive; TGFb confirm: 1µM; HepG2 tox-2: 0.65µM; TGFb CCL64 inh: inconclusive; COP TGFb inh: inactive

What do the screens show for `CCN1CCN(Cc2ccc(NC(=O)c3cc(NC(=O)c4cncc(-c5ccc(C#N)cc5)c4)cc(OC)c3)cc2C(F)(F)F)CC1`?
LDHA block: inactive; HepG2 tox-1: 2µM!; ATXN2 expr inh: 25µM!; IDH1 R132H inh: inactive; TGFb SMAD3 inh: 5.6µM; ATXN viability: 16µM; TGFb confirm: inconclusive; HepG2 tox-2: 16µM; TGFb CCL64 inh: 26µM; COP TGFb inh: inconclusive

Results for CN(Cc1ccccc1)c1ccc(/C=C/c2nc3ccccc3s2)cc1 ?
LDHA block: inactive; HepG2 tox-1: inactive; TGFb SMAD3 inh: inconclusive

Results for NC(Cc1ccc(C(F)(F)F)cc1)c1csc(NC(=O)Nc2ccccc2Cc2ccccc2)n1 (configuration not stated) ?
LDHA block: inactive; HepG2 tox-1: 6.3µM; ATXN2 expr inh: inconclusive; TGFb SMAD3 inh: 3.2µM; TGFb confirm: inconclusive; HepG2 tox-2: inconclusive; TGFb CCL64 inh: 15µM; COP TGFb inh: inconclusive

Results for O=C(O)CSCC(=O)NCc1ccccc1Cl ?
LDHA block: inactive; HepG2 tox-1: inactive; ATXN2 expr inh: inactive; IDH1 R132H inh: inactive; TGFb SMAD3 inh: inactive; ATXN viability: inactive

How did Fc1cccc(CCN2C(=S)NC[C@@H]2CC2CCCCC2)c1 do in these assays?
LDHA block: inactive; HepG2 tox-1: inactive; ATXN2 expr inh: inactive; IDH1 R132H inh: inactive; TGFb SMAD3 inh: 14µM; ATXN viability: inconclusive; TGFb confirm: 16µM; HepG2 tox-2: inactive; TGFb CCL64 inh: inconclusive; COP TGFb inh: inactive

How did CCOC(=O)C1=C(CC)Nc2ccccc2N=C1NC(=O)Nc1ccc(Cl)c(Cl)c1 do in these assays?
LDHA block: inactive; HepG2 tox-1: inactive; ATXN2 expr inh: inconclusive; IDH1 R132H inh: inactive; TGFb SMAD3 inh: 7.1µM; ATXN viability: inconclusive; TGFb confirm: 18µM; HepG2 tox-2: inconclusive; TGFb CCL64 inh: 6.5µM; COP TGFb inh: inactive

How did Clc1ccccc1-c1nc2nc3ccccc3nc2n1-c1ccc2c(c1)OCO2 do in these assays?
LDHA block: inactive; HepG2 tox-1: inactive; ATXN2 expr inh: inactive; IDH1 R132H inh: inactive; TGFb SMAD3 inh: inactive; ATXN viability: inconclusive

How did CCOc1ccc(CCN2C(=S)N([C@@H](CC(C)C)CN3CCCC3CN3C(=S)NC[C@@H]3Cc3ccc(O)cc3)C[C@@H]2Cc2ccccc2)cc1 (some centres not stated) do in these assays?
LDHA block: inactive; HepG2 tox-1: inactive; ATXN2 expr inh: inactive; IDH1 R132H inh: inactive; TGFb SMAD3 inh: inconclusive; ATXN viability: inactive; TGFb confirm: inconclusive; HepG2 tox-2: inactive; TGFb CCL64 inh: inconclusive; COP TGFb inh: inactive

What do the screens show for `CCCS(=O)(=O)Nc1ccc(Nc2c3ccccc3nc3ccccc23)c(OC)c1`?
LDHA block: inactive; HepG2 tox-1: inactive; ATXN2 expr inh: inconclusive; IDH1 R132H inh: inactive; TGFb SMAD3 inh: 10µM; ATXN viability: 12µM; TGFb confirm: inconclusive; HepG2 tox-2: 15µM; TGFb CCL64 inh: 13µM; COP TGFb inh: inactive

What do the screens show for `CCSc1nnc(NC(=O)Nc2cccc(C)c2)s1`?
LDHA block: inactive; HepG2 tox-1: inactive; ATXN2 expr inh: inactive; IDH1 R132H inh: inactive; TGFb SMAD3 inh: 7.9µM; ATXN viability: inactive; TGFb confirm: inconclusive; HepG2 tox-2: inconclusive; TGFb CCL64 inh: inconclusive; COP TGFb inh: inactive

Source: PubChem
